34 compounds from PubChem BioAssay (EPA / NIEHS) can be followed below.

Where “and” joins values, the source holds several entries; their conditions need not be identical. Equal values may be shown once. Some compounds were tested as several samples or in several runs, with calls that do not always agree. Calls of active or inactive are those of the source. The calls were made as follows: active = hit-call score of the fitted dose curve at least 0.9, where 1 is the maximum; inactive = score below 0.9.

Read-out in this test: Decorin, DCN (gene 1634)
The test can be described thus: BSK_MyoF_Decorin: BioMAP Diversity Plus: MyoF Assay for Decorin Biomarker Activity (AID 2284265). Particulars: primary human lung fibroblasts. The gist of the method: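 Human lung fibroblast cultures were dosed for 24 h, and decorin was then measured by ELISA. Parallel cultures were stained with sulforhodamine B for total protein as a cytotoxicity check. Gain of signal was fitted relative to DMSO.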
Take `NC(=O)C(F)(F)C(F)(F)C(F)(F)C(F)(F)F`: the result was inactive.
As for `C=C(C)C(=O)OCC(F)(F)C(F)(F)C(F)(F)F`, the result was inactive.
For the compound `C=CC(F)(F)C(F)(F)C(F)(F)C(F)(F)C(F)(F)C(F)(F)C(F)(F)C(F)(F)F`, the result was inactive.
Consider `C=CC(=O)OCC(F)(F)C(F)(F)C(F)(F)C(F)(F)COC(=O)C=C`, for which the AC50 is 15.7 µM (active) and 17 µM (active).
Turning to `C=C(C)C(=O)OCCC(F)(F)C(F)(F)C(F)(F)C(F)(F)C(F)(C(F)(F)F)C(F)(F)F`, the outcome was inactive.
For `O=S(=O)(OCCOC(F)(F)F)C(F)(F)F`, the outcome was inactive.
Regarding `O=C(O)C(F)(OC(F)(F)C(F)(OC(F)(F)C(F)(F)C(F)(F)F)C(F)(F)F)C(F)(F)F` (configuration not stated), the result was inactive.
As for `O=C(O)C(F)(F)C(F)(F)F`, the outcome was inactive.
Still for that read-out and setting: with `O=C(O)C(F)(F)C(F)(F)C(F)(F)F` the entry was “inactive”.
Take `OCC(F)(F)C(F)(F)C(F)(F)C(F)F`: the half-maximal activity concentration (AC50) is 5.95 µM (active) and the outcome was inactive.
`O=C(Cl)C(F)(F)C(F)(F)C(F)(F)C(F)(F)C(F)(F)C(F)(F)C(F)(F)C(F)(F)F`: the result was inactive.
In the case of `OCCCC(F)(F)C(F)(F)C(F)(F)C(F)(F)C(F)(F)C(F)(F)C(F)(F)F`, the AC50 was 51.2 µM (active) and 52.2 µM (active).
Turning to `CC(C)(C)C(=O)CC(=O)C(F)(F)C(F)(F)C(F)(F)F`, the outcome was inactive.
Turning to `FC(F)(I)C(F)(F)C(F)(F)C(F)(F)I`, the concentration at half-maximal activity (AC50) was 45.8 µM (active) and 45.9 µM (active) and 54.5 µM (active).
`O=S(=O)(O)C(F)(F)C(F)(F)C(F)(F)C(F)(F)C(F)(F)C(F)(F)C(F)(F)F`: the outcome was inactive.
For the compound `FC(F)(F)C(F)(F)C(F)(F)C(F)(F)CCI`, the result was inactive.
On the same count and under the same terms, to `O=C(O)C(F)(F)C(F)(F)C(F)(F)C(F)(F)C(F)(F)C(F)(F)C(F)(F)C(F)(F)C(F)(F)C(F)(F)C(F)(F)C(F)(F)F` belongs “inactive”.
On the same count and under the same terms, to `C=CC(=O)OCC(F)(F)C(F)(F)C(F)(F)C(F)(F)C(F)(F)C(F)(F)C(F)(F)F` belongs “inactive”; to `FC(F)(F)C(F)(F)C(F)(F)C(F)(F)C(F)(F)C(F)(F)C(F)(F)I`, “inactive”; to `O=C(O)C=C(C(F)(F)F)C(F)(F)F`, “inactive”.
As to `O=C(O)C(F)(F)C(F)(F)C(F)F`, the AC50 is 30 µM (active) and the result was inactive.
Turning to `Cc1ccc(S(=O)(=O)OCC(F)(F)C(F)(F)C(F)(F)C(F)(F)C(F)(F)C(F)F)cc1`, the outcome was inactive.
The same measure, in the same setting: with `FC(F)(F)C(F)(F)C(F)(F)C(F)(F)C(F)(F)C(F)(F)CC1CO1` (configuration not stated) the entry was “inactive”; with `FC(F)(F)C(F)(F)C(F)(F)C(F)(F)C(F)(F)C(F)(F)CCS`, “inactive”.
For the compound `O=C(O)C(F)(F)C(F)(F)C(F)(F)C(F)(F)C(F)(F)C(F)(F)C(F)(F)C(F)(F)Cl`, the concentration at half-maximal activity (AC50) was 21.3 µM (active) and the result was inactive.
On to `OCC(F)(F)C(F)(F)C(F)(F)F`, for which the result was inactive.
On the same count and under the same terms, with `O=C(O)C(F)(F)C(F)(F)C(F)(F)C(F)(F)C(F)(F)C(F)(F)C(F)(F)C(F)(F)C(F)(F)C(F)F` the entry was “inactive”.
On the same count and under the same terms, to `FC(F)(Br)C(F)(F)C(F)(F)C(F)(F)C(F)(F)C(F)(F)Br` belongs “inactive”; to `O=C(O)C(F)(OC(F)(F)C(F)(OC(F)(F)C(F)(OC(F)(F)C(F)(F)C(F)(F)F)C(F)(F)F)C(F)(F)F)C(F)(F)F` (configuration not stated), “inactive”; to `OCC(F)(F)C(F)(F)C(F)(F)C(F)(F)C(F)(F)C(F)(F)F`, “inactive”.
Same read-out and setting: with `FC(F)(F)C(F)(F)C(F)(F)C(F)(F)C(F)(F)CCI` the entry was “inactive”; with `FC(F)(F)C(F)(F)C(F)(F)C(F)(F)C(F)(F)C(F)(F)C(F)(F)Br`, “inactive”.
`N=C(N)C(F)(F)C(F)(F)C(F)(F)C(F)(F)C(F)(F)C(F)(F)C(F)(F)F`: the outcome was inactive.
On the same count and under the same terms, with `C=CC(F)(F)C(F)(F)C(F)(F)C(F)(F)C(F)(F)C(F)(F)C(F)(F)C(F)(F)C=C` the entry was “inactive”.

By AC50 is commonly meant the midpoint of the concentration-response curve, whichever way the signal moves.
